We go through 30 molecules from ChEMBL document CHEMBL3988442, “University of Dundee, Small-Polar-MMV Screening Library” (2021).

The campaign covered roughly 48,000 compounds. About 13,000 (27%) showed an effect of 50% or more. The list shows a part of the results.

The experiment has as its system Wolbachia pipientis. Put plainly: Anti-Wolbachia Cell-Based Screen. Format: functional. Further details: scale not given: in the data most compounds retested in dose-response had high values. The conditions noted are these: 5 µM.
As for `CN(Cc1n[nH]c2c1CCCC2)C(=O)c1cccc(CCC(C)(C)O)c1`, the “Percent Effect” value is reported as -30.85%.

On to `Cc1cc2occ(CC(=O)N3CCC(O)(CN(C)C)C3)c2cc1Cl` (stereo not given), for which the “Percent Effect” value is -55.74%.

On to `CCN(C(c1cccnc1)c1ccc2c(c1)CCO2)S(C)(=O)=O` (stereo not given), for which the “Percent Effect” value is listed as 5.843%.

As to `CC(=O)Nc1cc(F)c(S(=O)(=O)N(C)CC2CCC2)c(F)c1`, the “Percent Effect” value is given as 32.27%.

Regarding `NC(=O)CC1CCCCN1C(=O)Cc1cccc(Br)c1` (stereo not given), the “Percent Effect” value is -22.53%.

Turning to `Cc1cc(C(=O)N2CCCC2)ccc1NCCOCC(F)(F)F`, the “Percent Effect” value is reported as -22.68%.

As to `CC[C@@H](c1ccccc1)n1c(CN)n[nH]c1=O`, the “Percent Effect” value is 112.8%.

For `CN1CCN(CC2CC2)C(=O)c2cnc(N3CCCC3)nc21`, the “Percent Effect” value is -1.77%.

As to `CC(C)C1=NOC2(CCN(S(C)(=O)=O)CC2)C1`, the “Percent Effect” value is reported as 106.9%.

Consider `COC(=O)NC1(C(=O)Nc2ccc(-c3ncc[nH]3)cc2)CCCC1`, for which the “Percent Effect” value is on record as 5.421%.

As to `COc1cc(OC)cc(C(=O)NCc2nn(C)c3c2COCC3)c1`, the “Percent Effect” value was 121.8%.

Turning to `COc1ccc(Cl)cc1NCC(=O)N(Cc1cccnc1)C1CC1`, the “Percent Effect” value is on record as 0.4709%.

With `COc1ccc(F)cc1C(=O)N(C)Cc1cc(C)on1`, the “Percent Effect” value is reported as 2.319%.

As for `Clc1ccc(C2NCCc3cc4c(cc32)OCCO4)cc1` (stereo not given), the “Percent Effect” value worked out at 60.9%.

`COc1ccc(N2CCNC(C(N)=O)C2)cc1` (stereo not given): the “Percent Effect” value amounted to 90.5%.

Regarding `CC(C)c1nnsc1CN1CCc2[nH]nc(-c3ccc(F)c(F)c3)c2C1`, the “Percent Effect” value is reported as -14.43%.

Turning to `CCCc1n[nH]c(C2CN(C(=O)CCn3ccccc3=O)CCO2)n1` (stereo not given), the “Percent Effect” value was found to be 104.2%.

Regarding `Cc1cc(C)n(C(=O)c2cn(C)nc2S(=O)(=O)N2CCSCC2)n1`, the “Percent Effect” value is on record as -0.316%.

With `Cc1noc(C)c1-c1cccc(CC2CCN(C(=O)CN)C2)n1` (stereo not given), the “Percent Effect” value is listed as 128.9%.

As to `Cn1cc(CCCN2CCN(C(=O)c3cccc(O)c3)CC2)cn1`, the “Percent Effect” value was -1.766%.

On to `CC(C)NC(=O)NCCn1cnc(C2CCCC2)cc1=O`, for which the “Percent Effect” value is -0.7993%.

As to `CS(=O)(=O)N1CC2(CCN(CC3CCCCC3)CC2)Cc2ccccc21`, the “Percent Effect” value is on record as 144%.

On to `CCOc1ccc(C#N)cc1NCC(=O)Nc1cc(F)ccc1F`, for which the “Percent Effect” value turned out to be -5.639%.

As for `CCc1n[nH]c(C2CN(C(=O)c3ccc4c(c3)COC4)CCO2)n1` (stereo not given), the “Percent Effect” value was found to be 136%.

On to `O=C(CC1OCCc2ccccc21)NCCn1cccc1` (stereo not given), for which the “Percent Effect” value was -19.46%.

For the molecule `Cc1cc(C)n(CCNCc2cc(-c3ccc(Cl)cc3)c[nH]c2=O)n1`, the “Percent Effect” value stood at 101%.

In the case of `Cc1cc(CN2CCCC2c2c(C)nn(C)c2Cl)no1` (stereo not given), the “Percent Effect” value is 7.779%.

Regarding `Cc1nc2ccccn2c1CN1C[C@@H](CN2CCOCC2)[C@@H](CO)C1`, the “Percent Effect” value stood at -3.894%.

In the case of `c1ccc2c(c1)COC1(CCCC1)N2`, the “Percent Effect” value came out at 105.5%.

On to `COCCCNS(=O)(=O)c1cc(Br)sc1C`, for which the “Percent Effect” value is given as 2.901%.
